Results filed as inconclusive are left out. Active and inactive are the calls of the source. Unless noted, calls follow the shape of the full dose curve.
Columns and labels:
[1] = biological target: Gonadotropin-releasing hormone receptor (Homo sapiens) (UniProt P30968); test: Human gonadotropin-releasing hormone receptor (GnRHR) small molecule agonists, calcium flux assay in GnRHR-HEK293 cells (AID 1920063); also: nearly all actives have a fitted effect of over 35% in size
Outline: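 Intracellular calcium rise is the read-out: engineered human GnRHR HEK293 cells, dye-loaded, are exposed to DMSO-dissolved compounds and fluorescence at Ex/Em 480/540 is tracked for 3 min.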

[2] = biological target: KiSS-1 receptor (Homo sapiens) (UniProt Q969F8); test: Human kisspeptin (KISS1R) small molecule agonists, calcium flux assay in KISS1R-HEK293 cells (AID 1920064; active = well fitted activation curve with a large enough effect in the repeat runs)
KiSS-1 receptor (Homo sapiens), sequence (Q969F8 whole entry, looked up): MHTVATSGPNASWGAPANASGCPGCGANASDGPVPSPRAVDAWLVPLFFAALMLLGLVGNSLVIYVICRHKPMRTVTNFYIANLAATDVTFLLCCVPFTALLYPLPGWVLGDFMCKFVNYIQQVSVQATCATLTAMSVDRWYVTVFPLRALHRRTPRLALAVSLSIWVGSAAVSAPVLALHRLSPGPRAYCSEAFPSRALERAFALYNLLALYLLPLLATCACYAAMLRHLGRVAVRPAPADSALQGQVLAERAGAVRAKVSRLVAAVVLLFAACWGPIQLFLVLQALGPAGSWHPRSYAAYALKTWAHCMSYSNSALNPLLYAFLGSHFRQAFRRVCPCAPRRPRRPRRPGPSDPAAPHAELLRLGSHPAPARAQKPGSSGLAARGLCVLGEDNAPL
Outline: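 Concentration-response testing used 15 concentrations in triplicate on human KISS1R-expressing HEK293 cells. Calcium-dependent fluorescence (Ex/Em 480/540) was followed kinetically for 3 min after compound transfer.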

[3] = G protein-coupled receptor (GPCR) small molecule agonists, calcium flux assay: HEK293 wild type cell line counter screen (AID 1920065)
Outline: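 Fluorescence intensity signals activation. After overnight (18 h) culture and a 1 h calcium dye load at 37 C, compounds are added by pin tool and the plate read at 480/540 nm for 3 min in 1 s steps.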

[4] = p53 small molecule agonists, cell-based qHTS assay with human liver microsomes: qHTS cell viability counter screen (AID 1963579); also: nearly all actives have a fitted effect of over 45% in size
Outline: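 Metabolically activated exposure: compounds, human liver microsomes and NADPH (0.5 mg/mL final apiece) were added to p53RE-bla cells seeded 5 h earlier, left 16 h at 37 C, and then assessed for viability by CellTiter-Glo luminescence.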

[5] = p53 small molecule agonists, cell-based qHTS assay with rat liver microsomes: qHTS cell viability counter screen (AID 1963580); also: nearly all actives have a fitted effect of over 45% in size
Outline: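 Cytotoxicity counter screen: intracellular ATP measured by CellTiter-Glo luminescence in the same wells as the beta-lactamase reporter read, on HCT-116 p53RE-bla cells exposed 16 h at 37 C to compounds with rat liver microsomes and NADPH, each 0.5 mg/mL final.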

[6] = p53 small molecule agonists, cell-based qHTS assay: qHTS cell viability counter screen (AID 1963581); also: nearly all actives have a fitted effect of over 45% in size
Outline: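 Luminescence from CellTiter-Glo, reflecting ATP content, serves as the cytotoxicity measure; it is taken after the 2 h reporter substrate step in HCT-116 p53RE-bla cells dosed for 16 h at 37 C.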

[7] = biological target: 5-hydroxytryptamine receptor 2A (Homo sapiens) (UniProt P28223); test: 5-hydroxytryptamine receptor 2A (HTR2A) small molecule antagonists, cell-based qHTS assay (AID 1963586); also: nearly all actives have a fitted effect of over 45% in size
5-hydroxytryptamine receptor 2A (Homo sapiens), sequence (P28223 whole entry, looked up): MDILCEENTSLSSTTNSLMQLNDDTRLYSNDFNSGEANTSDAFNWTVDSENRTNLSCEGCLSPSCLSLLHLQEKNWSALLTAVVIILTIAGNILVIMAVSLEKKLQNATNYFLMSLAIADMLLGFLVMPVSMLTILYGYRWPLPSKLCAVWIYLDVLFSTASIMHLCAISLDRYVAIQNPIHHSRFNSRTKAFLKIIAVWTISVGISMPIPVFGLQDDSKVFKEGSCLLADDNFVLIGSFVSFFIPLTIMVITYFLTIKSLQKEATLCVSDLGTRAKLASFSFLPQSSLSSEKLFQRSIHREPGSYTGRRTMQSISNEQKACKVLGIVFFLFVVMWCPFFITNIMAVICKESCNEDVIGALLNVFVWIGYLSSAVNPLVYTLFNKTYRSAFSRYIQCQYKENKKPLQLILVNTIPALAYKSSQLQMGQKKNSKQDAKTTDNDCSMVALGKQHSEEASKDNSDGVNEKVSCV
Outline: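 CHO cells stably expressing human HTR2A were plated for 18 h at 37 C, then loaded with calcium dye for 1 h. Compounds were preincubated 5 min at room temperature before DOI (4 nM solution) was added. Kinetic fluorescence was read for 3 min.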

[8] = biological target: 5-hydroxytryptamine receptor 2A (Homo sapiens) (UniProt P28223); test: 5-hydroxytryptamine receptor 2A (HTR2A) small molecule agonists, cell-based qHTS assay (AID 1963587); also: nearly all actives have a fitted effect of over 30% in size
Outline: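 CHO cells stably expressing human HTR2A, plated 18 h, loaded with calcium dye 1 h at 37 C. Agonist mode: compounds added and intracellular calcium fluorescence recorded kinetically for 2 min at 1 sec intervals.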

[9] = biological target: Muscarinic acetylcholine receptor M1 (Homo sapiens) (UniProt P11229); test: Cholinergic receptor muscarinic 1 (CHRM1) small molecule antagonists, cell-based qHTS assay (AID 1963588); also: nearly all actives have a fitted effect of over 40% in size
Muscarinic acetylcholine receptor M1 (Homo sapiens), sequence (P11229 whole entry, looked up): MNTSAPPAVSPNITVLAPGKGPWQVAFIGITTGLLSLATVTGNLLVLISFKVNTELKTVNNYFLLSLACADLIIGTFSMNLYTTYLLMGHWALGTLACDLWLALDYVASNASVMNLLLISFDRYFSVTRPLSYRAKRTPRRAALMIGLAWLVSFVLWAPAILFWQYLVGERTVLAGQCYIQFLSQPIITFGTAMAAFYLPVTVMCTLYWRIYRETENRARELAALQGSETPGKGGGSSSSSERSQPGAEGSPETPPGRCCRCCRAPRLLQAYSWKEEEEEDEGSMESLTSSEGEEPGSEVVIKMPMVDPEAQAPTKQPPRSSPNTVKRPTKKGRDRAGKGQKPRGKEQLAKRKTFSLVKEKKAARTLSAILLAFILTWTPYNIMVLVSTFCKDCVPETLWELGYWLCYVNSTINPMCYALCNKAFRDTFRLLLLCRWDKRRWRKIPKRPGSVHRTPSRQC
Outline: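 Compounds were tested at 15 concentrations in three independent runs. Dye-loaded CHRM1-CHO cells were exposed 5 min at room temperature before stimulation by acetylcholine added at 50nM. Intracellular calcium was read kinetically on FDSS for 3 min.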

[10] = biological target: Muscarinic acetylcholine receptor M1 (Homo sapiens) (UniProt P11229); test: Cholinergic receptor muscarinic 1 (CHRM1) small molecule agonists, cell-based qHTS assay (AID 1963589); also: nearly all actives have a fitted effect of over 35% in size
Outline: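 Fluorescent calcium dye reports M1 activation in stably transfected CHO cells. Compounds, 15 concentrations, added after 1 h dye loading at 37 C; kinetic reading at 1 sec intervals.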

[11] = cAMP Responsive Elements (CRE) small molecule agonists, cell-based qHTS assay (AID 1963590)
Outline: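 Compound exposure lasted 3 h at 37 C/5% CO2 in CRE-bla HEK 293T cells grown in assay medium with 10% dialyzed FBS and 25 mM HEPES. Reporter signal came from LiveBLAzer B/G FRET substrate, 2 h, room temperature.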

[12] = cAMP Responsive Elements (CRE) small molecule antagonists, cell-based qHTS assay (AID 1963591; active = well fitted inhibition curve with a large enough effect in the signal ratio in the repeat runs, not every such curve was filed as active; the % refers to the signal ratio)
Outline: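 Stimulation used NKH477 at a final 0.25 uM for 3 h in compound-treated CRE-bla HEK293T cells, seeded 18 h beforehand. Reporter activity was measured with LiveBLAzer B/G FRET substrate after 2 h at room temperature.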

[13] = biological target: D(2) dopamine receptor (Homo sapiens) (UniProt P14416); test: Dopamine D2 receptor (DRD2) small molecule agonists, cell-based qHTS assay (AID 1963594); also: nearly all actives have a fitted effect of over 35% in size
D(2) dopamine receptor (Homo sapiens), sequence (P14416 whole entry, looked up): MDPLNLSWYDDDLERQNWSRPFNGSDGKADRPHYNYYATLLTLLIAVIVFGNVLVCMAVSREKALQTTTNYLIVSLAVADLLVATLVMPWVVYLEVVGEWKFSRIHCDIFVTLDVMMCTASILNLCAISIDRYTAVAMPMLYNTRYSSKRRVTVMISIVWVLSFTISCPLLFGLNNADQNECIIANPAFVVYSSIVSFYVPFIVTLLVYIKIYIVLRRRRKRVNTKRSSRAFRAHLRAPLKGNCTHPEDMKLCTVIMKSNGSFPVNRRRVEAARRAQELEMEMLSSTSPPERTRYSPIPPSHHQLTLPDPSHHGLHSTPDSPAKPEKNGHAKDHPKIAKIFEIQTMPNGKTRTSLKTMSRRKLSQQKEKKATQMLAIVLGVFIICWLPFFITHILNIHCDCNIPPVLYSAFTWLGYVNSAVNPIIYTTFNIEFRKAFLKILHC
Outline: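 HEK293 cells stably expressing human DRD2, pre-treated with PDE inhibitor Ro20-1724 (0.1 mM final) and compound 10 min at room temperature, then stimulated with NKH477 (200nM […]) for 30 min. cAMP read by HTRF (665/620 nm).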

[14] = biological target: D(2) dopamine receptor (Homo sapiens) (UniProt P14416); test: Dopamine D2 receptor (DRD2) small molecule antagonists, cell-based qHTS assay (AID 1963595; active = well fitted inhibition curve with a large enough effect in the signal ratio in the repeat runs, with a control signal flat; the % refers to the signal ratio)
Outline: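 Antagonist mode in DRD2-HEK293 cells: after compound addition with 0.1 mM Ro20-1724, cells received quinpirole (12 nM) and NKH477 (200 nM) for 30 min at room temperature; HTRF cAMP read after 1 h detection.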

[15] = Nuclear factor erythroid 2-related factor 2/antioxidant responsive element (Nrf2/ARE) small molecule agonists: luciferase reporter gene qHTS assay in human keratinocytes (AID 1919969); also: nearly all actives have a fitted effect of over 35% in size
[16] = p53 small molecule agonists, cell-based qHTS assay with human liver microsomes (AID 1963577);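 also: p53 response element beta-lactamase reporter cells with liver microsomes plus NADPH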
Outline: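 In this qHTS, p53 response-element beta-lactamase cells receive test compound together with a microsome/NADPH activating system (0.5 mg/mL final each) and are incubated 16 h at 37 C before LiveBLAzer fluorescence detection.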

[17] = p53 small molecule agonists, cell-based qHTS assay with rat liver microsomes (AID 1963578)
Outline: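 Agonist mode in p53RE-bla reporter cells, with compounds co-incubated 16 h at 37 C alongside 0.5 mg/mL rat liver microsomes and 0.5 mg/mL NADPH (final), followed by a 2 h LiveBLAzer detection step.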

[18] = p53 small molecule agonists, cell-based qHTS assay (AID 1963582; active = well fitted activation curve with a large enough effect in the signal ratio in the repeat runs, not every such curve was filed as active; the % refers to the signal ratio)
Outline: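 After plating, p53RE-bla cells sat 5 h in the incubator; compounds or DMSO vehicle were pinned in; a 16 h incubation at 37 C followed; FRET substrate was added and, 2 h later at RT, fluorescence was measured.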

[19] = biological target: Beta-2 adrenergic receptor (Homo sapiens) (UniProt P07550); test: Adrenergic beta2 receptor (ADRB2) small molecule antagonists, cell-based qHTS assay (AID 1963592); also: series mostly up to about 92 µM; nearly all actives have a fitted effect of over 50% in size
Beta-2 adrenergic receptor (Homo sapiens), sequence (P07550 whole entry, looked up): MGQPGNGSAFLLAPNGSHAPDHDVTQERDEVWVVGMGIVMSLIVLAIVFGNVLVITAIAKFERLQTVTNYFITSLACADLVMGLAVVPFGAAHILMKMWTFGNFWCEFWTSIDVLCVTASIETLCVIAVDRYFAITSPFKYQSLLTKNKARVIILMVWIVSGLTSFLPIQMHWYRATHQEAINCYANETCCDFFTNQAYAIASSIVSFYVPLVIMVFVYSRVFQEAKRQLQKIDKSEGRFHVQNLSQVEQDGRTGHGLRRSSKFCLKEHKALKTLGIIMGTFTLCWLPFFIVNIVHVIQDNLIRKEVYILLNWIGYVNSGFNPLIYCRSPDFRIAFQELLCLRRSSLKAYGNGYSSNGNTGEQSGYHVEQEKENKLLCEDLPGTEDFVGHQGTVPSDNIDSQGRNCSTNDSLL
Outline: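 Assay format: CHO-ADRB2 cells, 18-20hr seeding at 37C/5% CO2, then compound plus 1nM isoproterenol agonist mix for 0.5hr RT. Homogeneous time-resolved fluorescence cAMP detection after 1hr, expressed as 665/615 nm ratio.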

[20] = biological target: Beta-2 adrenergic receptor (Homo sapiens) (UniProt P07550); test: Adrenergic beta2 receptor (ADRB2) small molecule agonists, cell-based qHTS assay (AID 1963593);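 also: CHO cells stably overexpressing human ADRB2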
Outline: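 CHO cells stably over-expressing ADRB2 were plated overnight at 37C, then dosed with compounds plus a stimulation mix containing 100uM IBMX and 25uM Ro-20-1724 for 0.5hr at room temperature. cAMP was measured by HTRF competition, 1hr.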
% is scaled to controls: 0 for no effect and ±100 for the full control effect.

Gonadotropin-releasing hormone receptor (Homo sapiens), sequence (P30968 whole entry, looked up): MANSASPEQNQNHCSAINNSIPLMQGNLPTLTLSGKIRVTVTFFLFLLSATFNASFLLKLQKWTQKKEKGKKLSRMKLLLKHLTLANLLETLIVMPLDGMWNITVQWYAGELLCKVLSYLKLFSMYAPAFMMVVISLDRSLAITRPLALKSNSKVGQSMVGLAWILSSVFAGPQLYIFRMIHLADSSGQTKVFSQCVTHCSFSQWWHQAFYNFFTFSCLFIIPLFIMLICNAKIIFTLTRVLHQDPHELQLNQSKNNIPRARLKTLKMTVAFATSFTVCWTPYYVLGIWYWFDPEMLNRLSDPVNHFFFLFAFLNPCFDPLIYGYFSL

CC1=CC[C@@H]2C[C@H]1C2(C)C
inactive: activity change [1] 0.0518% [at 11.8 µM, hits give high values] | activation [2] -0.901% [at 15.8 µM] | activation [3] -1.47% [at 11.8 µM] | activity change, negative = cytotoxicity [4] -2.33% [at 13.5 µM] | activity change, negative = cytotoxicity [5] 4.85% [at 13.5 µM] | activity change, negative = cytotoxicity [6] -11.2% [at 13.5 µM] | activity, negative = inhibition [7] 6.44% [at 12.7 µM] | activation [8] -0.177% [at 15.9 µM] | activity, negative = inhibition [9] -2.89% [at 12.6 µM] | activation [10] -0.0486% [at 15.8 µM] | activation [11] 0.0762% [at 19 µM] | activity change, negative = inhibition [12] 3.33% [at 18.9 µM] | activation [13] -0.279% [at 19 µM] | activity change, negative = inhibition [14] -2.93% [at 18.9 µM]

CC/C=C\CCOC(=O)CCCCC
inactive: Potency [15] | Potency [1] | Potency [3] | Potency [16] | Potency [17] | Potency [4] | Potency [5] | Potency [6] | Potency [18] | Potency [7] | Potency [8] | Potency [9] | Potency [10] | Potency [11] | Potency [12] | Potency [19] | Potency [13] | Potency [14]

O=C(NCC1CCCCN1)c1cc(OCC(F)(F)F)ccc1OCC(F)(F)F (configuration not stated)
inactive: Potency [15] | Potency [1] | Potency [2] | Potency [3] | Potency [6] | Potency [18] | Potency [7] | Potency [8] | Potency [9] | Potency [10] | Potency [11] | Potency [12] | Potency [19] | Potency [13] | Potency [14]

Cc1ccccc1C(N)=O
inactive: Potency [1] | Potency [2] | Potency [16] | Potency [17] | Potency [5] | Potency [6] | Potency [18] | Potency [7] | Potency [8] | Potency [9] | Potency [11] | Potency [12] | Potency [19] | Potency [20] | Potency [13] | Potency [14]

[O-][n+]1ccc(Cl)cc1
inactive: Potency [15] | Potency [2] | Potency [3] | Potency [16] | Potency [17] | Potency [4] | Potency [6] | Potency [18] | Potency [7] | Potency [8] | Potency [9] | Potency [10] | Potency [11] | Potency [12] | Potency [19] | Potency [20] | Potency [13] | Potency [14]

NC1CCCCC1N (configuration not stated)
inactive: Potency [2] | Potency [3] | Potency [16] | Potency [17] | Potency [4] | Potency [5] | Potency [6] | Potency [18] | Potency [8] | Potency [9] | Potency [10] | Potency [11] | Potency [12] | Potency [13] | Potency [14]

CC[C@]12CCCN3CCc4c(n(c5ccccc45)[C@@](O)(C(=O)OC)C1)[C@@H]32
inactive: Potency [15] | Potency [1] | Potency [2] | Potency [16] | Potency [4] | Potency [5] | Potency [7] | Potency [8] | Potency [9] | Potency [10] | Potency [11] | Potency [12] | Potency [20] | Potency [13]

CC#N
inactive: Potency [15] | Potency [2] | Potency [3] | Potency [16] | Potency [4] | Potency [5] | Potency [6] | Potency [18] | Potency [7] | Potency [8] | Potency [9] | Potency [10] | Potency [11] | Potency [12] | Potency [19] | Potency [13] | Potency [14]
